Measured values: publication PMC7862700, “An all-to-all approach to the identification of sequence-specific readers for epigenetic DNA modifications on cytosine”

Key:
Experiment in all cases: DAPPL (digital affinity profiling via proximity ligation, sequencing); 10 mM Tris-HCl pH 7.5, 50 mM NaCl, 1 mM DTT, 4% glycerol, room temperature, 30 min; GST-TFs on glutathione beads, 16-mer random dsDNA library, 0.1% formaldehyde crosslink after washing; high values mean tight binding
Details in all cases: protein: recombinant; tags: N-terminal GST; dsDNA, one strand shown
FLI1 = target: T1, FLI1 (Homo sapiens, UniProt Q01543 1-452)
T1 sequence: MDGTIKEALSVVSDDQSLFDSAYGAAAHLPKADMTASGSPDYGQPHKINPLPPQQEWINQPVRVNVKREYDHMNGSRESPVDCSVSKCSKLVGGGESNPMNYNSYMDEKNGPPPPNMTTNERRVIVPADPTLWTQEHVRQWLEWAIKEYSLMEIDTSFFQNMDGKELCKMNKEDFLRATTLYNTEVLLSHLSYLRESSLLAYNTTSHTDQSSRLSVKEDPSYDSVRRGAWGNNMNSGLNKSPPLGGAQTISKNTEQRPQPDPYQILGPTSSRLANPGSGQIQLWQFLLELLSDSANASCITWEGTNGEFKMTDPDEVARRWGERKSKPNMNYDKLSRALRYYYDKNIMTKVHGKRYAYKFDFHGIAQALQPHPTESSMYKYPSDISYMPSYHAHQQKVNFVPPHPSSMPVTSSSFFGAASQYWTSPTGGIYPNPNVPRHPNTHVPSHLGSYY
Summary of the method: (§1)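 After expression in yeast as GST fusions, human transcription factors were bound to glutathione beads, DNA-barcoded and mixed with a tag-only sample. The pools were incubated with 200 nmole of a 16-mer random double-stranded DNA library in Tris/NaCl/DTT/glycerol buffer (30 min, room temperature), washed and crosslinked with 0.1% formaldehyde. Proximity ligation with BsaI/T4 ligase ran for 1 h at 37 °C, before PCR amplification and sequencing on an Illumina NextSeq500. Binding signal is a hexamer's read frequency for a factor divided by its frequency for the tag-only sample.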

ELK1 = target: T2, ELK1 (Homo sapiens, UniProt P19419 1-428)
T2 sequence: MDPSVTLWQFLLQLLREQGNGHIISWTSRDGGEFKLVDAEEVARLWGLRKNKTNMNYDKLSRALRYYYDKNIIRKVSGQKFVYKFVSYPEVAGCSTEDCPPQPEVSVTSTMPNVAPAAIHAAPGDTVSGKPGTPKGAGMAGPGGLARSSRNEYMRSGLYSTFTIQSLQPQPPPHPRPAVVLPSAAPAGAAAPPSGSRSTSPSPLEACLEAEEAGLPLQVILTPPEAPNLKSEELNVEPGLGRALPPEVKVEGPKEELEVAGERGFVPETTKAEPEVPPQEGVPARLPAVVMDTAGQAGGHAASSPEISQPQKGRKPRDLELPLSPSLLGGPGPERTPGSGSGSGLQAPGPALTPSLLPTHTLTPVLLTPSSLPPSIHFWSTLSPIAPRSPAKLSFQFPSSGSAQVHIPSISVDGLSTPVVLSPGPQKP
Summary of the method: as §1

GABPA = target: T3, GABPA (Homo sapiens, UniProt Q06546 1-454)
T3 sequence: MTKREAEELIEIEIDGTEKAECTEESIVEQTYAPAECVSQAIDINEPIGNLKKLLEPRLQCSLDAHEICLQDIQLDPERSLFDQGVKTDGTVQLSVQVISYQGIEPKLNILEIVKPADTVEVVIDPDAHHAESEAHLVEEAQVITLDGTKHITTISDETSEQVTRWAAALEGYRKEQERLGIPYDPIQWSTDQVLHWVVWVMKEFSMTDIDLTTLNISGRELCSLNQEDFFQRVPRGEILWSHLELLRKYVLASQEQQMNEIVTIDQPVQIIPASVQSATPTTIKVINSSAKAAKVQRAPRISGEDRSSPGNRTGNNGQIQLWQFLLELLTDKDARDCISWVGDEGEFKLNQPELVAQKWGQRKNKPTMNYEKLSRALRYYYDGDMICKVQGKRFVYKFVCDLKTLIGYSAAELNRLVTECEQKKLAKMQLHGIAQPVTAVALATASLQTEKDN
Summary of the method: as §1

ERG = target: T4, ERG (Homo sapiens, UniProt P11308 1-479)
T4 sequence: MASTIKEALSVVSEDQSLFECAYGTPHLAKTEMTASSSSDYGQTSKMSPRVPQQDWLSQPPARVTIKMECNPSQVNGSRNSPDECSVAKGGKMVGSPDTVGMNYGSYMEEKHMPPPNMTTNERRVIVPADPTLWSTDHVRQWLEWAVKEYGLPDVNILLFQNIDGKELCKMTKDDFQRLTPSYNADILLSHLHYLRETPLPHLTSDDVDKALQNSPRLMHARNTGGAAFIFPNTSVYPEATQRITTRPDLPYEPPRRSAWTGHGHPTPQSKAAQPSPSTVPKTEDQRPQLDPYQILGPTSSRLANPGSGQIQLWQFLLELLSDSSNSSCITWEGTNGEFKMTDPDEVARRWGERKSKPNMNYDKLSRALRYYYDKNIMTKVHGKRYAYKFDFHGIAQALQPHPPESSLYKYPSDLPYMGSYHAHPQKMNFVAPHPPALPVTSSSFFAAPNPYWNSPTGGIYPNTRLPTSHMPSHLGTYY
Summary of the method: as §1

ELF1 = ELF1 (Homo sapiens, UniProt P32519 1-619)
Chain of ELF1 (P32519 whole entry): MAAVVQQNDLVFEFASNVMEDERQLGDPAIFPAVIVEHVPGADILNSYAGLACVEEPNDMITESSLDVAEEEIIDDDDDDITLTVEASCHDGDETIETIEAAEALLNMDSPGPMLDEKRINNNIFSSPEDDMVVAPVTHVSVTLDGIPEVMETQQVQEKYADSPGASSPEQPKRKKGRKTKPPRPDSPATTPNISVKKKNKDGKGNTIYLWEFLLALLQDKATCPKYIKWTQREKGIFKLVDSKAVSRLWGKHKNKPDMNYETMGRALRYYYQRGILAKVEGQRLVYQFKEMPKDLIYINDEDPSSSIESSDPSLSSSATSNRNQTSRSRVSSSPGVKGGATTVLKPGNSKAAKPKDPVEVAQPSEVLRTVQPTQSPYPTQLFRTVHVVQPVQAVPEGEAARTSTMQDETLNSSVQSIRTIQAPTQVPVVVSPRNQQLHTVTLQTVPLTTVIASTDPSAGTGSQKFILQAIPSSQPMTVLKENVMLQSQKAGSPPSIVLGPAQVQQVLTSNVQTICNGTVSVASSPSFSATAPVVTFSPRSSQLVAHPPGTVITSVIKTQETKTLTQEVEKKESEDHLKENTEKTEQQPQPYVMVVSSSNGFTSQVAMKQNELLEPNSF
Summary of the method: as §1

EHF = target: T5, EHF (Homo sapiens, UniProt Q9NZC4 1-300)
T5 sequence: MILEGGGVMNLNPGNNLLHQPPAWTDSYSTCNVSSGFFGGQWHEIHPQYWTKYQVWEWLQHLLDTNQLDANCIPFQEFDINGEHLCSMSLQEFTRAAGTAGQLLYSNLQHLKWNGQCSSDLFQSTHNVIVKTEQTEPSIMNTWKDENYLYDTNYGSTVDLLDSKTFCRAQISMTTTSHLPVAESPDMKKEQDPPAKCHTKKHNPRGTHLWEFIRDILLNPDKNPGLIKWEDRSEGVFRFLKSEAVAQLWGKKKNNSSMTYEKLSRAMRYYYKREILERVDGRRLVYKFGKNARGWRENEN
Summary of the method: as §1

SPI1 = SPI1 (Homo sapiens, UniProt P17947 1-270)
Summary of the method: as §1

SPIB = SPIB (Homo sapiens, UniProt Q01892 1-262)
Chain of SPIB (Q01892 whole entry): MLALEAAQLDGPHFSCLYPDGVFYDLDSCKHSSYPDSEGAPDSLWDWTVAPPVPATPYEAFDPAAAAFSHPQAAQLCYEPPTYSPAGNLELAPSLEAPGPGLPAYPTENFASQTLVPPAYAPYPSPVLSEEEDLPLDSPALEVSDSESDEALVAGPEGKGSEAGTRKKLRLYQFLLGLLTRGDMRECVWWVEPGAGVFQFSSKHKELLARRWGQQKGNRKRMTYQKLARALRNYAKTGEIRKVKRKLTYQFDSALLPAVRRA
Summary of the method: as §1

ELK3 = target: T6, ELK3 (Homo sapiens, UniProt P41970 1-407)
T6 sequence: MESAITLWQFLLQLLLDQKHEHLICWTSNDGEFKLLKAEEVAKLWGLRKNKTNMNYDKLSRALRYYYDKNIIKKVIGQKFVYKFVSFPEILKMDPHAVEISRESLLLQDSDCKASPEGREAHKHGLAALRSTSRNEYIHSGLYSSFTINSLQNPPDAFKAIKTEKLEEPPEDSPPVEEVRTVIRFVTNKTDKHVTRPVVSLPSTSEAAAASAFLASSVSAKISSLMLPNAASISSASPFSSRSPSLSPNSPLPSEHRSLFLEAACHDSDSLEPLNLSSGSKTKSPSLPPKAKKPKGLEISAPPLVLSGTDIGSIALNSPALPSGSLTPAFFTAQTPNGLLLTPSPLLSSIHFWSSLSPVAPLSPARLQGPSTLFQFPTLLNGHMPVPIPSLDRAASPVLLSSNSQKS
Summary of the method: as §1

FEV = target: T7, FEV (Homo sapiens, UniProt Q99581 1-238)
T7 sequence: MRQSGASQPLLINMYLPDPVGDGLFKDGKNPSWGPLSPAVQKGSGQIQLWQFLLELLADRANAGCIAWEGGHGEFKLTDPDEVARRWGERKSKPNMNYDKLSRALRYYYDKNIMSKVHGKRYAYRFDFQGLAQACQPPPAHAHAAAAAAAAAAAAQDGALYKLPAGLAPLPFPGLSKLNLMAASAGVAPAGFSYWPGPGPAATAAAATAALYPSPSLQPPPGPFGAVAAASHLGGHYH
Summary of the method: as §1

ETV5 = ETV5 (Homo sapiens, UniProt P41161 1-510)
Chain of ETV5 (P41161 whole entry): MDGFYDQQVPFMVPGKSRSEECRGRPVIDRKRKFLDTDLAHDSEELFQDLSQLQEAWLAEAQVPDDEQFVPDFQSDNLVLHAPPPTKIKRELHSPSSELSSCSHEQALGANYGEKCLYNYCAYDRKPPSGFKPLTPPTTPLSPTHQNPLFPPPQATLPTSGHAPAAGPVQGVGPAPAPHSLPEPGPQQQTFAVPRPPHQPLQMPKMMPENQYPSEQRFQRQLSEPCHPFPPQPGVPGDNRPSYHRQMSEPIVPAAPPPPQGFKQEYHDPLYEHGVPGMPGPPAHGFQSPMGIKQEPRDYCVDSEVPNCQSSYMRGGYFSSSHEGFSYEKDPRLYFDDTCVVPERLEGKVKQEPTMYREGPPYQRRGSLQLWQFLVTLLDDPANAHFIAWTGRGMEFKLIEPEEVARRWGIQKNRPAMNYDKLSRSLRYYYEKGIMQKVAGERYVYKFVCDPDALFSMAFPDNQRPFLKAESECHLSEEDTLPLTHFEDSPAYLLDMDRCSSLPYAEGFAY
Summary of the method: as §1

SPIC = target: T8, SPIC (Homo sapiens, UniProt Q8N5J4 1-248)
T8 sequence: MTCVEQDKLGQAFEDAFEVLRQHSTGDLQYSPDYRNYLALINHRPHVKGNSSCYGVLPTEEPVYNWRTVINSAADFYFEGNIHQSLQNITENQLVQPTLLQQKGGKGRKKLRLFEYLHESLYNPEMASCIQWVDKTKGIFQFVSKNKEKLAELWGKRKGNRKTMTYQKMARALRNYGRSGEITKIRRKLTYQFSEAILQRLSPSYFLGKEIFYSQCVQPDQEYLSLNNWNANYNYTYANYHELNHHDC
Summary of the method: as §1

ELF4 = ELF4 (Homo sapiens, UniProt Q99607 1-663)
Chain of ELF4 (Q99607 whole entry): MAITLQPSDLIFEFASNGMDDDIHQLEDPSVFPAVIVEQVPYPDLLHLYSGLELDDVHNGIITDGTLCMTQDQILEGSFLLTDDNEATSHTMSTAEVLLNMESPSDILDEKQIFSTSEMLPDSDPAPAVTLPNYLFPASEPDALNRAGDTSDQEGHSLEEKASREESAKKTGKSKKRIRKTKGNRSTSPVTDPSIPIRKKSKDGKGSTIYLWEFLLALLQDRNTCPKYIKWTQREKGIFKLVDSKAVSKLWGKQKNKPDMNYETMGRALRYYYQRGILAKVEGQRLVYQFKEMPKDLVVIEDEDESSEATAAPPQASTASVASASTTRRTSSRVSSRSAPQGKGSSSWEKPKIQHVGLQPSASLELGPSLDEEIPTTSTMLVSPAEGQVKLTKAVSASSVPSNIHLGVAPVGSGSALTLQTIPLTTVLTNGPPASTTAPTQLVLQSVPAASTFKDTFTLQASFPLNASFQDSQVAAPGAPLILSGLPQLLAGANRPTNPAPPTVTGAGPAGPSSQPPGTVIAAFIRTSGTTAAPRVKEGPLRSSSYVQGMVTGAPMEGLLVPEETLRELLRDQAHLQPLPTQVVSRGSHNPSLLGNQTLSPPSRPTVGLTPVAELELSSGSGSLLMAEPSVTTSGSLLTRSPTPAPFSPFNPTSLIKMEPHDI
Summary of the method: as §1

ELK4 = target: T9, ELK4 (Homo sapiens, UniProt P28324-2 1-405)
T9 sequence: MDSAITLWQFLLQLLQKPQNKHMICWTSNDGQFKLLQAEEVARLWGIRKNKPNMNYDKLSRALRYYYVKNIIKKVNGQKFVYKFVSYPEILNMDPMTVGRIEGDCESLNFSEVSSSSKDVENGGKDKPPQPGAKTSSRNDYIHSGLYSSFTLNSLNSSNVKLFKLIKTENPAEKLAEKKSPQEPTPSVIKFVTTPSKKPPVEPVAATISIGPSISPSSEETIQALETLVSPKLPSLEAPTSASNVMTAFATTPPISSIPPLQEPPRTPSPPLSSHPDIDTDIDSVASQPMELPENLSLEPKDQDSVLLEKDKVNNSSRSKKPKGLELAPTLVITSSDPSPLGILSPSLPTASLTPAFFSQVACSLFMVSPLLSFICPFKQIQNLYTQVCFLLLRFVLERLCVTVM
Summary of the method: as §1

ETV2 = target: T10, ETV2 (Homo sapiens, UniProt O00321 1-342)
T10 sequence: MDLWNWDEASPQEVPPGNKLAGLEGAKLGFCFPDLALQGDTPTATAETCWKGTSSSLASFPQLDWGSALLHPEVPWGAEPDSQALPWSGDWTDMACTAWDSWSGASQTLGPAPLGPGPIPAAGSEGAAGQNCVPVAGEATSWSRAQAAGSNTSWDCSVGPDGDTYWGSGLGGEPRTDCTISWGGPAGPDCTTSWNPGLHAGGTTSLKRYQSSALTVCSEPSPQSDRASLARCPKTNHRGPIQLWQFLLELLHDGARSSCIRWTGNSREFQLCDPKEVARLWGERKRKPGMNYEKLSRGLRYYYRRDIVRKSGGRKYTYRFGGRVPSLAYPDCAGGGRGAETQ
Summary of the method: as §1

ELF3 = target: T11, ELF3 (Homo sapiens, UniProt P78545 1-371)
T11 sequence: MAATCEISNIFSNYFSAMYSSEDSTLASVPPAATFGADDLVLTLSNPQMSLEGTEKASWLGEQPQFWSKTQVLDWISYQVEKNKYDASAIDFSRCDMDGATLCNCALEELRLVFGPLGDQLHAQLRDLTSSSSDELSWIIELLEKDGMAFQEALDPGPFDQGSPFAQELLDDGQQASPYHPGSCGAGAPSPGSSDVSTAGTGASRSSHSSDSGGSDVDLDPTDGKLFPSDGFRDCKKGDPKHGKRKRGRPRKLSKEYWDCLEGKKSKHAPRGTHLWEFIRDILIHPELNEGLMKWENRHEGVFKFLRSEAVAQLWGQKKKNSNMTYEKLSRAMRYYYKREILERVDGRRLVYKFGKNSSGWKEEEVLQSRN
Summary of the method: as §1

ETV1 = ETV1 (Homo sapiens, UniProt P50549 1-477)
Chain of ETV1 (P50549 whole entry): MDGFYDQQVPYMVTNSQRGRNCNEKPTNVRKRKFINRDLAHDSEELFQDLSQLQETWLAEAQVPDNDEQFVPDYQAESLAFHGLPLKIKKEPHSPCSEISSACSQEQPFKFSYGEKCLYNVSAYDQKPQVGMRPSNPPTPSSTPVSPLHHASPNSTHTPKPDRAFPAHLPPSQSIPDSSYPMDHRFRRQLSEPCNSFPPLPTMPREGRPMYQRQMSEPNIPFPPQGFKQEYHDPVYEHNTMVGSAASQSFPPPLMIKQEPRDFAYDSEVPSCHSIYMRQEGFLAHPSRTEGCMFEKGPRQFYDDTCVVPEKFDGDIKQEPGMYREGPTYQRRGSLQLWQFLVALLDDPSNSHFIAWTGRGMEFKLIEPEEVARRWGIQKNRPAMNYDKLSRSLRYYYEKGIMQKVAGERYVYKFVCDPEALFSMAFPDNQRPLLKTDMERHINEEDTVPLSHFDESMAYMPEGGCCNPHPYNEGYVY
Summary of the method: as §1

Row | Sequence | binding signal (FLI1) | binding signal (ELK1) | binding signal (GABPA) | binding signal (ERG) | binding signal (ELF1) | binding signal (EHF) | binding signal (SPI1) | binding signal (SPIB) | binding signal (ELK3) | binding signal (FEV) | binding signal (ETV5) | binding signal (SPIC) | binding signal (ELF4) | binding signal (ELK4) | binding signal (ETV2) | binding signal (ELF3) | binding signal (ETV1)
1 | ACCTCA | 1.2 fold enrichment (6-mer frequency, TF over GST control) | 1.16 fold enrichment (6-mer frequency, TF over GST control) | 1.29 fold enrichment (6-mer frequency, TF over GST control) | 1.15 fold enrichment (6-mer frequency, TF over GST control) | 1.23 fold enrichment (6-mer frequency, TF over GST control) | 1.28 fold enrichment (6-mer frequency, TF over GST control) | 1.22 fold enrichment (6-mer frequency, TF over GST control) | 1.19 fold enrichment (6-mer frequency, TF over GST control) | 1.19 fold enrichment (6-mer frequency, TF over GST control) | 1.17 fold enrichment (6-mer frequency, TF over GST control) | 1.16 fold enrichment (6-mer frequency, TF over GST control) | 1.33 fold enrichment (6-mer frequency, TF over GST control) | 1.2 fold enrichment (6-mer frequency, TF over GST control) | 1.26 fold enrichment (6-mer frequency, TF over GST control) | 1.2 fold enrichment (6-mer frequency, TF over GST control) | 1.24 fold enrichment (6-mer frequency, TF over GST control) | 1.32 fold enrichment (6-mer frequency, TF over GST control)
2 | CTCACC | 1.26 fold enrichment (6-mer frequency, TF over GST control) | 1.32 fold enrichment (6-mer frequency, TF over GST control) | 1.32 fold enrichment (6-mer frequency, TF over GST control) | 1.13 fold enrichment (6-mer frequency, TF over GST control) | 1.2 fold enrichment (6-mer frequency, TF over GST control) | 1.24 fold enrichment (6-mer frequency, TF over GST control) | 1.24 fold enrichment (6-mer frequency, TF over GST control) | 1.34 fold enrichment (6-mer frequency, TF over GST control) | 1.3 fold enrichment (6-mer frequency, TF over GST control) | 1.2 fold enrichment (6-mer frequency, TF over GST control) | 1.16 fold enrichment (6-mer frequency, TF over GST control) | 1.25 fold enrichment (6-mer frequency, TF over GST control) | 1.28 fold enrichment (6-mer frequency, TF over GST control) | 1.2 fold enrichment (6-mer frequency, TF over GST control) | 1.17 fold enrichment (6-mer frequency, TF over GST control) | 1.33 fold enrichment (6-mer frequency, TF over GST control) | 1.25 fold enrichment (6-mer frequency, TF over GST control)
